Laboratory results reported in PubChem BioAssay (NCI).
Compounds without any hit were thinned out: in the full panel of roughly 83,000, 20% have a hit.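 For each line, cells grew in 96-well plates with the test compound present at a single concentration for 48 hours.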 Active and inactive are the calls of the source. Rule for the calls: active = growth percent below 10; inactive = the rest.

What was measured:
Test in all cases: NCI-60 one-dose screen, 48 h (100 = growth as untreated, 0 = no growth, -100 = all killed)
NCI-H23 lung = conditions: 10 µM unless noted
NCI-H226 lung = conditions: 10 µM unless noted
NCI-H322M lung = conditions: 10 µM unless noted
HOP-62 NSCLC = conditions: 10 µM unless noted
NCI-H460 lung = conditions: 10 µM unless noted
HOP-92 NSCLC = conditions: 10 µM unless noted
NCI-H522 lung = conditions: 10 µM unless noted
A549/ATCC NSCLC = conditions: 10 µM unless noted
786-0 renal = conditions: 10 µM unless noted
DU-145 prostate = conditions: 10 µM unless noted
K-562 leukemia = conditions: 10 µM unless noted
MALME-3M melanoma = conditions: 10 µM unless noted
MDA-MB-231 breast = conditions: 10 µM unless noted
RXF 393 renal = conditions: 10 µM unless noted
SF-268 CNS = conditions: 10 µM unless noted
SF-295 CNS = conditions: 10 µM unless noted
SF-539 CNS = conditions: 10 µM unless noted
M14 melanoma = conditions: 10 µM unless noted
UACC-257 melanoma = conditions: 10 µM
COLO 205 colon = conditions: 10 µM unless noted

Measured: growth

Cc1c(C2=NNC(c3ccc4c(c3)OCO4)C2)[n+]([O-])c2ccccc2[n+]1[O-] (centres undefined)
inactive: NCI-H23 lung 93.8% | NCI-H226 lung 102% | NCI-H322M lung 161% | HOP-62 NSCLC 92.1% | NCI-H460 lung 111% | HOP-92 NSCLC 83.6% | NCI-H522 lung 95.9% | A549/ATCC NSCLC 109% | 786-0 renal 106% | DU-145 prostate 103% | K-562 leukemia 91.2% | MALME-3M melanoma 154% | MDA-MB-231 breast 102% | RXF 393 renal 96.4% | SF-268 CNS 114% | SF-295 CNS 105% | SF-539 CNS 96.2% | M14 melanoma 99.6%

CCn1cc(C(=O)O)c(=O)c2cc(F)c(N3CCN(S(=O)(=O)c4ccc(Cl)cc4Cl)CC3)cc21
inactive: NCI-H226 lung 13.1% | HOP-62 NSCLC 19.5% | NCI-H460 lung 10.9% | 786-0 renal 18.7% | DU-145 prostate 11.6% | K-562 leukemia 10.9% | MDA-MB-231 breast 25.5% | RXF 393 renal 27.9% | SF-268 CNS 24.6% | M14 melanoma 15.9%
active: NCI-H23 lung -3.58% | NCI-H322M lung -5.57% | HOP-92 NSCLC -9.06% | NCI-H522 lung -75.8% | A549/ATCC NSCLC 2.05% | MALME-3M melanoma -19.8% | SF-295 CNS -32% | SF-539 CNS 8.88% | UACC-257 melanoma -15.2%

O=S(=O)(NCCCNc1nccc(-c2c(-c3ccccc3)nc3sccn23)n1)c1ccc(F)cc1
inactive: NCI-H23 lung 38% | NCI-H226 lung 24.2% | NCI-H322M lung 68.3% | HOP-62 NSCLC 89% | NCI-H460 lung 47.9% | HOP-92 NSCLC 86.9% | NCI-H522 lung 38.4% | A549/ATCC NSCLC 43.6% | 786-0 renal 44.8% | DU-145 prostate 44.8% | K-562 leukemia 26.4% | MALME-3M melanoma 67.9% | MDA-MB-231 breast 58.4% | RXF 393 renal 47.2% | SF-268 CNS 51% | SF-295 CNS 29.8% | SF-539 CNS 82% | UACC-257 melanoma 71.3% | M14 melanoma 35%

Cc1ccccc1C(=O)c1ccccc1C(=O)O
inactive: NCI-H23 lung 100% | NCI-H226 lung 110% | NCI-H322M lung 108% | HOP-62 NSCLC 106% | NCI-H460 lung 111% | HOP-92 NSCLC 105% | NCI-H522 lung 102% | A549/ATCC NSCLC 103% | 786-0 renal 97.9% | DU-145 prostate 110% | K-562 leukemia 106% | MALME-3M melanoma 109% | MDA-MB-231 breast 115% | RXF 393 renal 118% | SF-268 CNS 106% | SF-295 CNS 109% | SF-539 CNS 105% | M14 melanoma 96.3%

c1ccc2nc(-c3ccc4ccccc4n3)ccc2c1
inactive: NCI-H23 lung 88.5% | NCI-H226 lung 85.9% | NCI-H322M lung 95.8% | HOP-62 NSCLC 82.8% | NCI-H460 lung 103% | HOP-92 NSCLC 83% | NCI-H522 lung 70% | A549/ATCC NSCLC 102% | COLO 205 colon 106% | DU-145 prostate 106% | K-562 leukemia 93.3% | MALME-3M melanoma 83.5% | RXF 393 renal 117% | SF-268 CNS 95.9% | SF-295 CNS 93.5% | SF-539 CNS 88.3% | UACC-257 melanoma 106% | M14 melanoma 90.2%

O=C(O)c1cn(C2CC2)c2cc(N3CCN(S(=O)(=O)c4ccc(Cl)c(Cl)c4)CC3)c(F)cc2c1=O
inactive: NCI-H226 lung 41.4% | NCI-H322M lung 21.3% | HOP-62 NSCLC 15.2% | HOP-92 NSCLC 12.2% | 786-0 renal 27.8% | DU-145 prostate 17.2% | K-562 leukemia 16.9% | MDA-MB-231 breast 36.6% | RXF 393 renal 29.1% | SF-268 CNS 19.6% | SF-539 CNS 11.4% | M14 melanoma 18.5%
active: NCI-H23 lung 1.76% | NCI-H460 lung 5.77% | NCI-H522 lung -21.4% | A549/ATCC NSCLC 6.02% | MALME-3M melanoma -1.09% | SF-295 CNS -7.27% | UACC-257 melanoma 8.87%

COc1ccc(/C=C/C(=O)OCC(=O)NNC(=O)c2ccccc2)cc1OC
inactive: NCI-H23 lung 106% | NCI-H226 lung 103% | NCI-H322M lung 117% | HOP-62 NSCLC 84.1% | NCI-H460 lung 110% | HOP-92 NSCLC 79.3% | NCI-H522 lung 104% | A549/ATCC NSCLC 99.2% | 786-0 renal 99.8% | DU-145 prostate 101% | K-562 leukemia 90.2% | MALME-3M melanoma 105% | MDA-MB-231 breast 94.8% | RXF 393 renal 97.1% | SF-268 CNS 108% | SF-295 CNS 89.6% | SF-539 CNS 91% | M14 melanoma 107%

COc1ccc(NC(=O)CSc2nc3ccc(Cl)cc3c(=O)n2-c2ccccc2C(F)(F)F)c(OC)c1OC
inactive: NCI-H23 lung 79.6% | NCI-H226 lung 62% | NCI-H322M lung 86.6% | HOP-62 NSCLC 60.6% | NCI-H460 lung 82.4% | NCI-H522 lung 32.4% | A549/ATCC NSCLC 72% | COLO 205 colon 92.9% | DU-145 prostate 79.1% | K-562 leukemia 92.8% | MALME-3M melanoma 60.8% | MDA-MB-231 breast 54% | RXF 393 renal 60.3% | SF-268 CNS 66.7% | SF-295 CNS 60.9% | SF-539 CNS 66.9% | UACC-257 melanoma 86% | M14 melanoma 91.4%
active: HOP-92 NSCLC -2.83%

CC(C)[C@H](CO)Nc1nc(Nc2ccc(C(=O)NCCNS(=O)(=O)c3cccc4c(N(C)C)cccc34)c(Cl)c2)c2ncn(C(C)C)c2n1
inactive: NCI-H23 lung 25.3% | NCI-H226 lung 22% | NCI-H322M lung 15.4% | NCI-H460 lung 16.2% | DU-145 prostate 29% | K-562 leukemia 10.9% | MALME-3M melanoma 51.2% | M14 melanoma 23.5%
active: HOP-62 NSCLC 1.86% | HOP-92 NSCLC -9.2% | NCI-H522 lung -31.5% | A549/ATCC NSCLC 0.602% | 786-0 renal -1.14% | MDA-MB-231 breast 7.36% | RXF 393 renal -57.1% | SF-268 CNS 0.765% | SF-295 CNS -16.5% | SF-539 CNS -50.2% | UACC-257 melanoma 3.15%

C#CCN1C(=O)/C(=c2\sc3n(c2=O)C2C(NN=3)N(CC)C(=O)N2CC)c2ccccc21 (centres undefined)
active: HOP-62 NSCLC -4.91% | NCI-H460 lung 5.2% | K-562 leukemia 7.6% | SF-295 CNS -13% | SF-539 CNS -39.7%
inactive: NCI-H23 lung 18.5% | NCI-H226 lung 98% | NCI-H322M lung 44.3% | HOP-92 NSCLC 58.1% | NCI-H522 lung 25% | A549/ATCC NSCLC 23.3% | 786-0 renal 12% | DU-145 prostate 14.8% | MALME-3M melanoma 43.6% | MDA-MB-231 breast 21% | SF-268 CNS 50% | M14 melanoma 26.1%

O=C(Nc1ccccc1)OCC1OCOC(COC(=O)Nc2ccccc2)C1OC(=O)Nc1ccccc1 (centres undefined)
active: NCI-H460 lung 6.23%
inactive: NCI-H23 lung 67.1% | NCI-H226 lung 84% | NCI-H322M lung 49.4% | HOP-62 NSCLC 64.8% | HOP-92 NSCLC 94.9% | NCI-H522 lung 38.2% | A549/ATCC NSCLC 47.9% | 786-0 renal 49.3% | DU-145 prostate 43.7% | K-562 leukemia 57.9% | MALME-3M melanoma 72.2% | RXF 393 renal 37% | SF-268 CNS 39.8% | SF-295 CNS 90.5% | SF-539 CNS 72.4% | UACC-257 melanoma 102% | M14 melanoma 16.2%

O=C(c1c[nH]c2ccccc12)C(Sc1nc2ccccc2c(=O)[nH]1)c1ccccc1 (centres undefined)
inactive: NCI-H23 lung 116% | NCI-H226 lung 95.9% | NCI-H322M lung 121% | HOP-62 NSCLC 89.6% | NCI-H460 lung 110% | HOP-92 NSCLC 91.7% | NCI-H522 lung 93.7% | A549/ATCC NSCLC 93.4% | 786-0 renal 104% | DU-145 prostate 94.3% | K-562 leukemia 101% | MALME-3M melanoma 88.7% | MDA-MB-231 breast 91.6% | RXF 393 renal 26.1% | SF-268 CNS 105% | SF-295 CNS 93.1% | SF-539 CNS 89.2% | M14 melanoma 104%

COc1cc(/C=C/C(=O)c2ccc(NC(=O)CN3CCN(c4cc5c(cc4F)c(=O)c(C(=O)O)cn5C4CC4)CC3)cc2)cc(OC)c1OC
inactive: MALME-3M melanoma 31.4% | MDA-MB-231 breast 27.6% | UACC-257 melanoma 30.8%
active: NCI-H23 lung -35.6% | NCI-H226 lung -9.81% | NCI-H322M lung -7.05% | HOP-62 NSCLC 4.38% | NCI-H460 lung -20% | HOP-92 NSCLC -1.75% | NCI-H522 lung -71.5% | A549/ATCC NSCLC -19.2% | 786-0 renal -67.8% | DU-145 prostate 2.17% | K-562 leukemia 1.66% | RXF 393 renal -87.6% | SF-268 CNS -1.11% | SF-295 CNS -27.2% | SF-539 CNS -15.7% | M14 melanoma -14.1%

Cn1cc(C=O)c2ccccc21
inactive: NCI-H23 lung 96.4% | NCI-H226 lung 95.2% | NCI-H322M lung 97.8% | HOP-62 NSCLC 95.9% | NCI-H460 lung 104% | HOP-92 NSCLC 87.6% | NCI-H522 lung 98.3% | A549/ATCC NSCLC 104% | 786-0 renal 99.2% | DU-145 prostate 111% | K-562 leukemia 95.4% | MALME-3M melanoma 87.9% | MDA-MB-231 breast 104% | RXF 393 renal 105% | SF-268 CNS 101% | SF-295 CNS 107% | SF-539 CNS 97.6% | UACC-257 melanoma 105% | M14 melanoma 103%

O=C(Nc1cccc(C(F)(F)F)c1)Nc1ccc(OCc2nnc(-c3ccccc3)o2)c(F)c1
inactive: NCI-H23 lung 35.7% | NCI-H226 lung 56.3% | NCI-H322M lung 61.6% | HOP-62 NSCLC 56.1% | A549/ATCC NSCLC 29.9% | 786-0 renal 60.4% | DU-145 prostate 31.9% | K-562 leukemia 22.1% | MALME-3M melanoma 53.7% | MDA-MB-231 breast 42.9% | SF-268 CNS 58.7% | SF-295 CNS 17% | SF-539 CNS 27.8% | UACC-257 melanoma 70% | M14 melanoma 40.9%
active: NCI-H460 lung 6.12% | HOP-92 NSCLC -8.2% | NCI-H522 lung 1.68%

c1cc(-c2ccc3c(c2)OCO3)n2nccc2n1
inactive: NCI-H23 lung 104% | NCI-H226 lung 83% | NCI-H322M lung 99.3% | HOP-62 NSCLC 108% | NCI-H460 lung 101% | HOP-92 NSCLC 83.9% | NCI-H522 lung 89.7% | 786-0 renal 101% | COLO 205 colon 113% | DU-145 prostate 106% | K-562 leukemia 102% | MALME-3M melanoma 104% | MDA-MB-231 breast 106% | RXF 393 renal 96.4% | SF-268 CNS 104% | SF-295 CNS 99.9% | SF-539 CNS 89.1% | UACC-257 melanoma 103%
